# Bioassay records from PubChem BioAssay.
# This is one part of a sample in which hits are shown more often than they occur.
# RMI FANCM FP – inhibitors of human RMI core complex binding to FANCM MM2. Fluorescence polarization, RMI core complex with F-MM2 peptide; active compounds read low. 70,000 compounds, 0.58% hits. AID 1159607. FP signal (polarization) at 33 µM; in the data active means FP signal below about 40
# Hits are given with their value; 0 = inactive; ! = repeats disagree.
SMILES,RMI FANCM FP
Cc1cc(OC(=O)N(C)C)cc(C)c1Cl,0
COc1c(CC=C(C)C)c2c(c3oc(=O)c(-c4ccc(O)cc4)c(O)c13)C=CC(C)(C)O2,13
COc1cccc2cc(C(=O)Nc3ccc(Cl)cc3C(=O)c3ccccc3Cl)oc12,0
COc1ccc2c3c([nH]c2c1)C(C)=NCC3,35!
COc1ccc(/C=C2/C(=O)C3CCN2CC3)cc1,0
NCCc1cc(O)c(O)cc1O,0
NC(Cc1cc(O)c(O)cc1O)C(=O)O (centres undefined),-4
CC(C)=CCCC1(C)C=Cc2c(O)c3c(c(CC=C(C)C)c2O1)OC12C(=CC4CC1C(C)(C)OC2(C/C=C(/C)C(=O)O)C4=O)C3=O (centres undefined),0
COc1ccc(-c2csc(CN3CCN(C(=O)Cc4cccc(C)c4)CC3)n2)cc1,0
CN[P+](NC)(NC)NC,0
CC(N)Cc1ccc(O)cc1 (centres undefined),0
NC1=NC(=O)C(c2ccccc2)O1 (centres undefined),17
CC1=NCCc2c1[nH]c1cc(O)ccc21,0
CC(C)(C)c1cc(C(c2ccc(O)cc2)c2c(O)c3ccccc3oc2=O)cc(C(C)(C)C)c1O (centres undefined),0
C[C@H](Cc1ccc2c(c1)OC(C(=O)O)(C(=O)O)O2)NC[C@H](O)c1cccc(Cl)c1,0
CCOc1ccc(CC(=O)N2CCN(Cc3nc(C)cs3)CC2)cc1,0
Cn1c(N)c(S(=O)(=O)N2CC3CC(C2)c2cccc(=O)n2C3)c(=O)n(C)c1=O (centres undefined),0
N[C@@H](CCl)C(=O)O,0
CNC(=O)O/N=C(/C)Cc1nnn(-c2cc(C)on2)n1,0
O=C(Nc1ccc(Br)cc1C(=O)c1ccccc1Cl)c1cc2cc([N+](=O)[O-])ccc2s1,0
Cc1ccc(/C=C2\CC3C4CCC5CCCCC5(C)C4CCC3(C)C2O)o1 (centres undefined),0
COc1ccc2c(c1)[nH]c1c(C)nccc12,0
CC(C)=CCCC1(C)C=Cc2c(O)c3c(c(CC=C(C)C)c2O1)OC12C(=CC4CC1C(C)(C)OC2(C/C=C(/C)C(=O)O)C4O)C3=O (centres undefined),0
CC(Cc1ccc(O)cc1)NCC(O)c1cc(O)cc(O)c1 (centres undefined),-13!
Cc1cc(O)c(C(=O)Nc2ccc(Cl)c(Cl)c2)c(=O)n1Cc1ccc2c(c1)OCO2,0
O=C1c2ccccc2C(=O)c2ccccc21,0
COc1ccc(NC(=O)c2cccn(Cc3cccc(F)c3)c2=O)c(OC)c1,0
O=C(Nc1ccc(Cl)cc1C(=O)c1ccccc1Cl)c1ccc2c(c1)OCO2,0
O=C1C=CC(=O)c2c(O)cccc21,-18
CN(C)c1ccc(/C=C2\CC3C4CCC5CC(O)CCC5(C)C4CCC3(C)C2=O)cc1 (centres undefined),0
